Data from PubChem BioAssay (NCI).
About 83,000 compounds went through this panel and 20% of them were active in at least one assay; those are over-represented in the sample as a whole.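 Negative percent growth values reflect cell death: -40 means 40% of the cells present at the start died, and -100 means all died.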 The source made the active and inactive calls. The calls were made as follows: active = growth percent below 10; inactive = the rest.

Assays:
Experiment in all cases: NCI-60 one-dose screen, 48 h (100 = growth as untreated, 0 = no growth, -100 = all killed)
Conditions in all cases: 10 µM unless noted
NCI-H23 lung = test system: NCI-H23 lung
NCI-H226 lung = test system: NCI-H226 lung
NCI-H322M lung = test system: NCI-H322M lung
HOP-62 NSCLC = test system: HOP-62 NSCLC
NCI-H460 lung = test system: NCI-H460 lung
HOP-92 NSCLC = test system: HOP-92 NSCLC
NCI-H522 lung = test system: NCI-H522 lung
A549/ATCC NSCLC = test system: A549/ATCC NSCLC
786-0 renal = test system: 786-0 renal
COLO 205 colon = test system: COLO 205 colon

Measured: growth

CCOC(=O)C1=C(C)NC(SCc2nnc(-c3ccc(Cl)cc3)o2)=NC1c1ccc(Cl)cc1 (stereo not given)
inactive: NCI-H23 lung 78.8% | NCI-H226 lung 69.9% | NCI-H322M lung 82.3% | HOP-62 NSCLC 92.8% | NCI-H460 lung 79% | HOP-92 NSCLC 64.1% | NCI-H522 lung 68.9% | A549/ATCC NSCLC 69% | 786-0 renal 83.4% | COLO 205 colon 79.6%

O=C(CCCCCCc1nc2ccc(Br)cc2[nH]1)NO
inactive: NCI-H226 lung 19.3% | HOP-62 NSCLC 12.5%
active: NCI-H23 lung -25.6% | NCI-H322M lung 4.52% | NCI-H460 lung -25.6% | HOP-92 NSCLC -21.7% | NCI-H522 lung -16% | A549/ATCC NSCLC 7.55% | 786-0 renal -4.46% | COLO 205 colon -98.5%

N#Cc1nc(-c2ccc(Cl)cc2)cc(-c2ccc(Nc3nc(N4CCCCC4)nc(N4CCCCC4)n3)cc2)c1N
inactive: NCI-H23 lung 92.1% | NCI-H226 lung 71.2% | NCI-H322M lung 109% | HOP-62 NSCLC 94.8% | NCI-H460 lung 104% | HOP-92 NSCLC 101% | NCI-H522 lung 96.9% | A549/ATCC NSCLC 106% | 786-0 renal 103% | COLO 205 colon 113%

COc1ccc(Br)c2ccccc12
inactive: NCI-H23 lung 109% | NCI-H226 lung 106% | NCI-H322M lung 117% | HOP-62 NSCLC 103% | NCI-H460 lung 114% | HOP-92 NSCLC 93.9% | NCI-H522 lung 97.9% | A549/ATCC NSCLC 104% | 786-0 renal 115% | COLO 205 colon 120%

O=C1Cc2c([nH]c3ccc([N+](=O)[O-])cc23)-c2ccccc2N1
active: NCI-H23 lung 2.05% | NCI-H460 lung 6.76% | HOP-92 NSCLC -17.1% | NCI-H522 lung 0.987% | 786-0 renal 7.56% | COLO 205 colon -58.1%
inactive: NCI-H226 lung 27.1% | NCI-H322M lung 18.3% | HOP-62 NSCLC 17.8% | A549/ATCC NSCLC 18.5%

COc1ccc(C(=O)c2c(N)nc3n2CCCC3)cc1OC
inactive: NCI-H23 lung 109% | NCI-H226 lung 96.9% | NCI-H322M lung 96.2% | HOP-62 NSCLC 102% | NCI-H460 lung 105% | HOP-92 NSCLC 118% | NCI-H522 lung 81.7% | A549/ATCC NSCLC 102% | 786-0 renal 100% | COLO 205 colon 107%

OC(c1cc2c(Cl)cc(Cl)cc2c2cc(C(F)(F)F)ccc12)C1CCCCN1 (stereo not given)
active: NCI-H23 lung -77.5% | NCI-H226 lung -66% | NCI-H322M lung -69.7% | HOP-62 NSCLC -90% | NCI-H460 lung -73.6% | HOP-92 NSCLC -88.8% | NCI-H522 lung -83.9% | A549/ATCC NSCLC -80.9% | 786-0 renal -67.6% | COLO 205 colon -88.3%

O=C1/C(=C\c2cccn2Cc2ccc(F)cc2)c2ccccc2N1c1c(Cl)cccc1Cl
inactive: NCI-H23 lung 81.1% | NCI-H226 lung 64% | NCI-H322M lung 69.4% | HOP-62 NSCLC 92.1% | NCI-H460 lung 87.7% | HOP-92 NSCLC 66% | NCI-H522 lung 77% | A549/ATCC NSCLC 69.4% | 786-0 renal 76.6% | COLO 205 colon 84.9%

Brc1ccccc1Cn1c(-c2cncs2)nc2ccccc21
inactive: NCI-H23 lung 85.4% | NCI-H226 lung 70.5% | NCI-H322M lung 86.6% | HOP-62 NSCLC 76% | NCI-H460 lung 80.8% | NCI-H522 lung 66.8% | A549/ATCC NSCLC 82.7% | 786-0 renal 90.6% | COLO 205 colon 84.9%
active: HOP-92 NSCLC 0.748%

O=C(Cn1nncc1CN1C(=O)CSC1=O)Nc1ccc(F)cc1
inactive: NCI-H23 lung 97.3% | NCI-H226 lung 95.7% | NCI-H322M lung 102% | HOP-62 NSCLC 97.2% | NCI-H460 lung 103% | HOP-92 NSCLC 104% | NCI-H522 lung 93.5% | A549/ATCC NSCLC 102% | 786-0 renal 102% | COLO 205 colon 107%

CCNC(=S)N(Cc1ccccc1)Cc1ccccc1
inactive: NCI-H23 lung 110% | NCI-H226 lung 114% | NCI-H322M lung 104% | HOP-62 NSCLC 94.5% | NCI-H460 lung 131% | HOP-92 NSCLC 76.7% | NCI-H522 lung 88.1% | A549/ATCC NSCLC 98.4% | 786-0 renal 107% | COLO 205 colon 132%

COC(=O)/C=C/c1cc(OC(C)=O)c2c(c1)[C@@H](C(=O)OC)[C@H](c1ccc(OC(C)=O)c(OC(C)=O)c1)O2
active: NCI-H226 lung -7.97% | NCI-H522 lung -25.3%
inactive: NCI-H23 lung 20.7% | NCI-H322M lung 60% | HOP-62 NSCLC 24% | NCI-H460 lung 11.4% | HOP-92 NSCLC 12.9% | A549/ATCC NSCLC 20.6% | 786-0 renal 21.5% | COLO 205 colon 47.1%

CC(C)OC(=O)c1ccc([N+](=O)[O-])cc1
inactive: NCI-H23 lung 103% | NCI-H226 lung 106% | NCI-H322M lung 111% | HOP-62 NSCLC 110% | NCI-H460 lung 109% | HOP-92 NSCLC 84.1% | NCI-H522 lung 105% | A549/ATCC NSCLC 101% | 786-0 renal 109% | COLO 205 colon 123%

Clc1cn2cc(-c3ccc(Cl)c(Cl)c3Cl)nc2s1
inactive: NCI-H23 lung 92.7% | NCI-H226 lung 90.1% | NCI-H322M lung 91.9% | HOP-62 NSCLC 86.7% | NCI-H460 lung 109% | HOP-92 NSCLC 85.8% | NCI-H522 lung 91.4% | A549/ATCC NSCLC 103% | 786-0 renal 99.9% | COLO 205 colon 106%

O=c1c2sc3ccccc3c2nnn1-c1ccc(F)c(Cl)c1
active: HOP-62 NSCLC -15% | HOP-92 NSCLC -1.07%
inactive: NCI-H23 lung 73% | NCI-H226 lung 34.3% | NCI-H322M lung 49.4% | NCI-H460 lung 10.4% | NCI-H522 lung 64.5% | A549/ATCC NSCLC 30.3% | 786-0 renal 31.9% | COLO 205 colon 41.9%

COc1ccc(OC)c(Nc2nc(-c3c(C)nc4sccn34)cs2)c1
inactive: NCI-H23 lung 69.7% | NCI-H226 lung 65.7% | NCI-H322M lung 93.7% | HOP-62 NSCLC 75.7% | NCI-H460 lung 62.4% | HOP-92 NSCLC 97.6% | NCI-H522 lung 78.6% | A549/ATCC NSCLC 74.6% | 786-0 renal 101% | COLO 205 colon 100%

CCOC(=O)c1ccc(N(CCC(=O)O)C(C)=O)cc1
inactive: NCI-H23 lung 111% | NCI-H226 lung 102% | NCI-H322M lung 92.1% | HOP-62 NSCLC 108% | NCI-H460 lung 111% | HOP-92 NSCLC 96.2% | NCI-H522 lung 95% | A549/ATCC NSCLC 104% | 786-0 renal 104% | COLO 205 colon 119%

NC(N)=N/N=C\c1ccc(OCc2ccccc2)cc1
inactive: NCI-H23 lung 84% | NCI-H226 lung 46.4% | NCI-H322M lung 93.4% | HOP-62 NSCLC 62.8% | NCI-H460 lung 96.4% | HOP-92 NSCLC 40.2% | NCI-H522 lung 77.3% | A549/ATCC NSCLC 82.8% | 786-0 renal 81.7%
active: COLO 205 colon -62.8%

CC1=C(C(=O)Nc2ccc(F)cc2)C(c2ccc(Cl)cc2)C2=C(CC(C)(C)CC2=O)N1 (stereo not given)
inactive: NCI-H23 lung 86% | NCI-H226 lung 84.1% | NCI-H322M lung 102% | HOP-62 NSCLC 97.2% | NCI-H460 lung 96.4% | HOP-92 NSCLC 62% | NCI-H522 lung 82.4% | A549/ATCC NSCLC 78.3% | 786-0 renal 88.3% | COLO 205 colon 97%

CCOc1cccc(/C=N/NC(=O)c2ccc(Nc3ccnc(C(F)(F)F)c3)cc2)c1O
inactive: NCI-H23 lung 28.2% | NCI-H322M lung 22.3% | HOP-92 NSCLC 18.2% | A549/ATCC NSCLC 17.8%
active: NCI-H226 lung -16.7% | HOP-62 NSCLC -9.17% | NCI-H460 lung -3.48% | NCI-H522 lung 2.45% | 786-0 renal 3.12% | COLO 205 colon -9.24%

CC(=O)[C@@]1(O)[C@H](C)C[C@H]2[C@@H]3C=C(C)C4=Cc5c(cnn5-c5ccccc5)C[C@]4(C)[C@H]3[C@@H](O)C[C@@]21C
inactive: NCI-H23 lung 32.4% | NCI-H226 lung 63.3% | NCI-H322M lung 75.9% | HOP-62 NSCLC 34.8% | HOP-92 NSCLC 13.2% | A549/ATCC NSCLC 14.5%
active: NCI-H460 lung -20.5% | NCI-H522 lung -2.67% | 786-0 renal -9.28% | COLO 205 colon -23.8%

COc1ccc(Sc2[nH]c(C=O)c3ccccc23)cc1
inactive: NCI-H23 lung 73.3% | NCI-H226 lung 72.5% | NCI-H322M lung 46.8% | HOP-62 NSCLC 71% | HOP-92 NSCLC 53.8% | NCI-H522 lung 75.2% | A549/ATCC NSCLC 34.5% | 786-0 renal 70.1%
active: NCI-H460 lung 6.72% | COLO 205 colon -0.0496%

O=C1/C(=C\c2cccn2C(=O)c2ccccc2)c2ccccc2N1c1c(Cl)cccc1Cl
inactive: NCI-H23 lung 75.3% | NCI-H226 lung 70.1% | NCI-H322M lung 93.7% | HOP-62 NSCLC 99.3% | NCI-H460 lung 94.8% | HOP-92 NSCLC 81.5% | NCI-H522 lung 70.5% | A549/ATCC NSCLC 77.3% | 786-0 renal 94% | COLO 205 colon 98%

O=C(CCc1nc2sc3c(c2c(=O)[nH]1)CCC3)NCc1cn(-c2ccccc2)nc1-c1ccccc1
inactive: NCI-H23 lung 66.2% | NCI-H226 lung 92.2% | NCI-H322M lung 92.8% | HOP-62 NSCLC 80.8% | HOP-92 NSCLC 95.9% | NCI-H522 lung 78.9% | A549/ATCC NSCLC 16.5% | 786-0 renal 98.4% | COLO 205 colon 75.7%
active: NCI-H460 lung 1.28%

CCCNC(=S)N/N=C(\C)c1ccccn1
inactive: NCI-H23 lung 35.7% | NCI-H226 lung 21.5% | HOP-62 NSCLC 44% | NCI-H460 lung 17.7% | HOP-92 NSCLC 37.2% | NCI-H522 lung 56.4% | A549/ATCC NSCLC 31.7% | 786-0 renal 20.4% | COLO 205 colon 20.8%
active: NCI-H322M lung 4.31%

NC(=S)N/N=C(/c1cccs1)C1CC1
inactive: NCI-H23 lung 101% | NCI-H226 lung 90.5% | NCI-H322M lung 93% | HOP-62 NSCLC 91.8% | NCI-H460 lung 106% | HOP-92 NSCLC 107% | NCI-H522 lung 87.4% | A549/ATCC NSCLC 63.6% | 786-0 renal 105% | COLO 205 colon 105%

CCCCCCCCCCCCCCCc1cc(O)ccc1[N+](=O)[O-]
inactive: NCI-H23 lung 79.6% | NCI-H226 lung 96.9% | NCI-H322M lung 100% | HOP-62 NSCLC 96% | NCI-H460 lung 102% | HOP-92 NSCLC 59.9% | NCI-H522 lung 28% | A549/ATCC NSCLC 96.8% | 786-0 renal 97.9% | COLO 205 colon 96%

COC(=O)C(C)NC1=C(Cl)C(=O)C(NC(C)C(=O)OC)=C(Cl)C1=O (stereo not given)
inactive: NCI-H23 lung 101% | NCI-H226 lung 100% | NCI-H322M lung 101% | HOP-62 NSCLC 98.7% | NCI-H460 lung 95.9% | HOP-92 NSCLC 101% | NCI-H522 lung 78.2% | A549/ATCC NSCLC 98.9% | 786-0 renal 105% | COLO 205 colon 99.5%
